From PubChem
This is a sample that favours compounds with a hit; in the whole collection about 2.8% have one here.
EWS-Fli block: EWS/Fli-driven NR0B1 reporter inhibitors, primary screen, A673 cells, NR0B1 luciferase, luminescence, MLPCN library; inhibition, % at 12.6 µM; hit rate 0.67% among 350,000; viability-normalised;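 active = mean inhibition of at least 50% after viability correction, with every replicate also passing that limit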;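 also: firefly luciferase signal divided by Alamar Blue viability fluorescence both relative to DMSO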
LGR2 antag: inhibitors of bursicon-induced LGR2 CRE-luciferase signal, primary screen, cell-based, HEK293, CRE-luciferase reporter, bursicon stimulation; bursicon-stimulated, 4 h; inhibition, % at 9.99 µM; Drosophila bursicon receptor LGR2 (rickets); hit rate 0.35% among 380,000; AID 720647, 2013;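 active = drop in luminescence signal, shown as inhibition above about 50% in the replicate tests, limit read from the data, passing the limit was not always enough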;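 also: agonist challenge used bursicon conditioned medium at about half maximal strength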
TROY NFkB inh: inhibitors of TROY-driven NF-kB signaling, primary screen, Q293 LMP1-TROYcd cells, NF-kB luciferase, uHTS. hit rate 0.98% among 360,000. Q293 LMP1-TROYcd NF-kB luciferase reporter, 4 h. AID 1347056, 2019. inhibition, % at 10 µM;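 active = compounds whose plate-normalised and pattern-corrected inhibition of the luciferase reporter signal at the single screening dose is 50% or more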
PAX8 reporter: inhibitors of PAX8-driven TPO luciferase reporter, primary screen, RMG-I cells, single concentration; SteadyGlo, 24 h; hit rate 1.2% among 360,000; inhibition, % at 12.6 µM;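 active = mean replicate inhibition at least 60% with every replicate also reaching 60%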;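 also: luciferase light reporting Pax8 driven TPO promoter activity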
TWEAK Fn14 block: inhibitors of TWEAK-Fn14 signaling, primary screen, luciferase reporter cells, uHTS. AID 1159606, 2016. hit rate 2% among 360,000. TWEAK-stimulated Fn14 reporter cells, luciferase luminescence, 8 h. inhibition, % at 10 µM; in the data active = inhibition above about 50%
Numbers stand for hits; - = inactive; ? = inconclusive; . = no result shown.

SMILES	EWS-Fli block	LGR2 antag	TROY NFkB inh	PAX8 reporter	TWEAK Fn14 block
O=C(Nc1ccc2c(c1)OCO2)c1ccccn1	-	.	-	-	-
O=[N+]([O-])c1cccc(NC(=S)NCc2ccncc2)c1	-	-	-	-	-
Cc1noc(C)c1S(=O)(=O)Nc1ccc2c(c1)C(=O)N([C@H](C)CO)C[C@@H](C)[C@H](CN(C)C(=O)Nc1ccc(C(F)(F)F)cc1)OCCCC[C@@H](C)O2	-	-	.	86.6	.
Cc1ccsc1/C=N/NC(=O)Cc1ccc(Cl)cc1	-	-	-	-	90
COc1ccc(NC(=O)c2oc3ccccc3c2NC(=O)c2ccco2)cc1	-	-	-	.	55
C#CCOCCOCCOCCNc1nc(N2CCN(C(=O)CCCCCCCCCCNC(=O)[C@H](CCCCN)n3cc(C)nn3)CC2)nc(N2CCN(C(=O)CCCCCCCCCCNC(=O)[C@@H]([C@H](C)O)n3cc(C)nn3)CC2)n1	.	.	-	.	-
COc1cc(/C=C/c2noc(-c3ccccc3O)n2)cc(OC)c1OC	.	-	-	-	-
Cc1cccc(C(=O)OCC(=O)Nc2c(C)nn(-c3ccccc3)c2C)c1O	-	-	-	-	-
Cc1ccc(C(=O)NC(=C(Cl)Cl)S(=O)(=O)c2ccccc2)cc1	-	-	-	-	84
Cc1cccc(/C=N/NC(=O)c2ccc3c(c2)OCCO3)c1O	-	68	-	-	74
CO[C@H]1CN(C)C(=O)c2cc(NC(=O)CC(F)(F)F)ccc2OC[C@@H](C)NC[C@H]1C	.	-	.	.	.
CCN(C[C@H]1N[C@@](CC)(C(=O)OC)[C@H]2C(=O)N(C)C(=O)[C@@H]12)S(=O)(=O)c1ccc(C(C)(C)C)cc1	-	-	-	-	54
O=C(CCN1CCCCC1)NCC[C@@H]1CC[C@H](NC(=O)c2ccc(F)cc2)[C@H](CO)O1	-	-	.	-	.
CN(C)C(=O)C[C@@H]1CC[C@H]2[C@H](COc3ccc(NC(=O)c4cnccn4)cc3C(=O)N2C)O1	-	-	.	-	.
O=C(/C=C/Nc1ccc(Br)cc1F)c1ccco1	73	89	-	-	63
CCCN(C)C[C@@H]1Oc2cc(C#Cc3cccc(F)c3)ccc2S(=O)(=O)N([C@@H](C)CO)C[C@H]1C	-	-	.	.	.
CC(C)N(C(=O)Nc1ccc2nsnc2c1)C(C)C	-	82	.	-	.
CCS(=O)(=O)N1Cc2ccccc2CC1C(=O)N(C)CC(=O)Nc1cccc(F)c1 (configuration not stated)	-	-	58.5	-	-
CN1C(=O)[C@H](Cc2ccc([N+](=O)[O-])cc2)NC1=S	-	-	-	-	51
COc1cccc(/C=C/c2ccc3cccc(O)c3n2)c1OC	-	-	-	-	82.4
C[C@H](CO)N1C[C@H](C)[C@@H](CN(C)C(=O)C2CCCCC2)OCCCC[C@H](C)Oc2ccc(NC(=O)Nc3ccccc3)cc2C1=O	-	-	.	-	.
COCC(=O)N(C)C[C@H]1Oc2cc(-c3ccccc3F)ccc2S(=O)(=O)N([C@@H](C)CO)C[C@@H]1C	-	-	.	-	.
CO[C@@H]1CN(C)C(=O)c2cc(NC(=O)c3cc(C)on3)ccc2OC[C@@H](C)N(C(=O)C2CC2)C[C@H]1C	-	-	.	.	.
O=C(CNC(=O)c1cccs1)OCc1ccc(Br)cc1	-	-	-	.	-
C[C@@H]1CN([C@H](C)CO)C(=O)c2cc(NC(=O)CCN3CCOCC3)ccc2O[C@H]1CN(C)Cc1ccncc1	.	-	.	-	.
SMILES	EWS-Fli block	LGR2 antag	TROY NFkB inh	PAX8 reporter	TWEAK Fn14 block
CCn1c2c(c(=N)c3c1CCC3)CCCC2	-	-	-	-	-
Cc1cc(C)c(NC(=O)CN(C)CC(=O)Nc2cccc(S(=O)(=O)N(C)c3ccccc3)c2)c(C)c1	-	-	-	-	53
CCOCC(=O)NC1CCc2cc(OC(=O)COCC)c(OC)c(OC)c2-c2ccc(SC)c(=O)cc21 (configuration not stated)	53.0	-	-	91.4	-
O=C1CN(Cc2ccc(F)cc2)C[C@H]2[C@H](c3ccc(Br)cc3)[C@@H](CO)N12	-	-	.	-	.
C[C@@H]1CN([C@@H](C)CO)C(=O)c2cc(NC(=O)Nc3ccccc3)ccc2O[C@@H]1CN(C)C(=O)NC1CCCCC1	-	-	.	-	.
CC(C)C(=O)N1CCN(c2ccc(NC(=O)COc3ccccc3[N+](=O)[O-])cc2)CC1	-	63	-	-	75
CCOC(=O)c1sc(NC(=O)CSc2nc(C)cc(-c3ccccc3)n2)c(C#N)c1C	.	.	-	.	-
CN(C)C(=O)c1ccc(-c2ccc(C3[C@@H]4CN(C(=O)C5CCOCC5)C[C@H]3N4)cc2)cc1 (some centres not stated)	-	-	.	-	.
CC(C)CCN1C(=O)c2ccc(C(=O)Nc3ccc(Br)cc3C(=O)O)cc2C1=O	-	-	58	-	-
COc1ccccc1CNC(=O)/C=C/C(=O)O	-	-	-	-	-
C[C@@H]1CCCCO[C@@H](CN(C)S(=O)(=O)c2ccc(Cl)cc2)[C@H](C)CN([C@H](C)CO)C(=O)c2cc(NS(=O)(=O)c3ccc(Cl)cc3)ccc2O1	-	-	.	90	.
O=C(Nc1ccccc1)N1CCCCN2[C@H](C1)[C@H](c1ccc(C#Cc3ccccc3)cc1)[C@@H]2CO	-	-	.	-	.
C[C@@H]1CN([C@@H](C)CO)C(=O)c2cc(NC(=O)Nc3cccc4ccccc34)ccc2O[C@@H](C)CCCCO[C@H]1CN(C)Cc1ccc2c(c1)OCO2	77	-	.	-	.
CN(C)CCCNC(=O)C[C@H]1CC[C@H]2[C@@H](COc3ccc(NC(=O)c4ccccc4F)cc3C(=O)N2C)O1	-	-	.	-	.
CC(C)C#Cc1cnc2c(c1)C(=O)N([C@H](C)CO)C[C@H](C)[C@@H](CN(C)Cc1cccc(F)c1)O2	-	-	.	-	.
COc1ccc(C2CC(c3ccc(Cl)cc3)=NN2C(C)=O)cc1 (configuration not stated)	-	-	-	-	-
COc1cc(C(=O)O/N=C(\N)c2cccc([N+](=O)[O-])c2)cc(OC)c1OC	-	-	-	-	62
Cc1ccccc1C1=C/C(=C(\SS/C(C(=O)c2ccc(OCC(=O)O)c(Cl)c2Cl)=C2\C=C(c3ccccc3C)SS2)C(=O)c2ccc(OCC(=O)O)c(Cl)c2Cl)SS1	-	.	-	-	57
Fc1cccc(Cl)c1Cn1nnc(-c2ccc3c(c2)OCO3)n1	.	.	-	.	54
O=C(Nc1ccc2c(c1)OCO2)c1cc(C2CCCCN2S(=O)(=O)Cc2ccccc2)on1 (configuration not stated)	-	-	63.6	-	-
Nc1cc2sc(-c3ccc(C(=O)O)cc3)nc2cc1Cl	-	?	-	-	-
O=C(NCc1ccccc1)C(c1ccccc1)N(Cc1ccccc1)C(=O)Cc1ccccc1 (configuration not stated)	71	.	.	79	.
c1ccc(-c2noc(-c3ccc4c(c3)OCO4)n2)nc1	.	.	85	.	101
C[C@@H]1CN([C@@H](C)CO)S(=O)(=O)c2ccc(Br)cc2O[C@@H]1CN(C)C(=O)c1cnccn1	-	-	.	.	.
C=C1C(=O)C=C2CN(C(=O)c3ccccc3)[C@@](Cc3ccc(F)cc3)(C(=O)OC)[C@@H]12	.	.	81	.	105
O=C(NCC1CC1)[C@H]1[C@H](CO)[C@H]2Cn3c(ccc(-c4ccccc4F)c3=O)[C@@H]1N2Cc1ccccc1	-	-	.	-	.
Cc1noc(C)c1S(=O)(=O)Nc1ccc2c(c1)C(=O)N([C@@H](C)CO)C[C@@H](C)[C@@H](CN(C)Cc1ccc(C(F)(F)F)cc1)OCCCC[C@H](C)O2	.	-	.	67.6	.
C=CCn1c(NC(=O)c2ccccc2Cl)c(C#N)c2nc3ccccc3nc21	.	.	66	-	-
O=C(C1CCCC1)N1CCCC(Nc2ccc(F)cc2)C1 (configuration not stated)	.	-	-	-	-
CCCOc1ccc(F)cc1-c1cc(C(=O)Nc2ccc(C)c(NS(C)(=O)=O)c2)[nH]n1	-	-	-	-	59.2
